Assay outcomes: PubChem BioAssay, National Center for Advancing Translational Sciences (NCATS)
HT1080 IDH1KD tx – kills HT-1080 cells with IDH1 knockdown; HT-1080 IDH1 knockdown viability, ATP luminescence, 48 h; Potency, µM (doses to about 46.1 µM), without a hit: top-dose activity, negative = toxicity, actives largely listed as cytotoxic; 2% of 360,000 active; AID 686971;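 note: potency is the fitted concentration of half-maximal effect; 0% = DMSO wells and -100% = cell-free medium wells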
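Luminescent ATP read-out (CellTiter-Glo, 10 min at room temperature) after 48 h compound exposure at 37 °C gave viability of IDH1-knockdown HT-1080 cells. Activity was normalised to DMSO and cell-free wells, then fitted as concentration-response curves.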
HT1080-NT tox – kills 2HG-producing HT-1080-NT fibrosarcoma cells | HT-1080-NT fibrosarcoma viability, CellTiter-Glo ATP luminescence, 48 h | Potency, µM (series often up to 46.1 µM), without a hit: at the highest dose activity, negative = less viability, usual class: cytotoxic | 1.6% of 360,000 active | AID 686970;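 note: NT is the 2HG producing partner of a matched IDH1 knockdown line; potency is the fitted concentration of half-maximal effect; 0% = DMSO-treated cells and -100% = media-only wells without cells; nearly all actives have a fitted effect of over 55% in size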
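Luminescent CellTiter-Glo readout after 48 hours of compound exposure at 37 degrees C defined viability of HT-1080-NT cells. Activity was normalized to DMSO wells and cell-free media wells; concentration-response curves were fitted and assigned curve classes.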
ELG1 DNA repair – ELG1-dependent DNA repair inhibition | Potency, µM (series often up to 46.1 µM), without a hit: at the top dose activity change, negative = inhibition, actives largely listed as inhibitors | HEK293T ELG1-luciferase reporter, luminescence, 16 h; DNA damage induced by 5-fluorouridine | 2.3% of 330,000 active | AID 504467; note: potency is the fitted concentration of half-maximal effect; nearly all actives have a fitted effect of over 55% in size
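Overnight (16 hr) co-exposure of 2,000 cells/well to 5-fluorouridine and compound at 37 °C preceded detection. Luciferase was quantified via ONE-Glo luminescence; loss of signal denotes inhibition.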
DT40 TDP1 CPT – growth inhibition of DT40 Tdp1-/-;hTDP1 cells with camptothecin (screen for TDP1 inhibitors) | chicken DT40 Tdp1-/-;hTDP1 cells + 20 nM CPT, ATP luminescence, 48 h | 12% of 420,000 active | Potency, µM (highest dose often 46.2 µM), for inactives: at the top dose activity change, negative = growth inhibition, most hits filed as inhibitors | AID 686979; note: potency is the fitted concentration of half-maximal effect; nearly all actives have a fitted effect of over 55% in size
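Cell growth measured by CellTiter-Glo luminescence after a minimum 48 h, 37 C compound exposure with 20 nM CPT in Tdp1-knockout DT40 cells stably expressing hTDP1, seeded 400/well; qHTS titration format.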
IL1B secr inh – inhibitors of inflammasome signaling (IL-1 beta secretion) | 4.7% of 360,000 active | THP-1 LPS/ATP IL-1B secretion, AlphaLISA, 16 h; active compounds read low | activity change, % at 57.5 µM; in the data active = activity change below about -50%; inconclusive = mostly about -30% to -49%
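THP-1 cells pretreated 1 hr with compounds (up to 57.5 uM final), then stimulated with LPS (250 ng/mL final) plus ATP (1.25 mM final); secreted IL-1B measured by AlphaLISA after 16 hr, decreased signal indicating inhibition.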
DT40 TDP1 no CPT – qHTS for Inhibitors of human tyrosyl-DNA phosphodiesterase 1 (TDP1): qHTS in cells in absence of CPT; DT40 Tdp1-/- hTDP1 cells, no CPT, ATP luminescence, 48 h; Potency, µM (highest dose often 46.2 µM), for the others: at the highest dose activity change, negative = growth inhibition, most hits filed as inhibitors; 15% of 420,000 active; note: potency is the fitted concentration of half-maximal effect; nearly all actives have a fitted effect of over 55% in size
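No-CPT arm: Tdp1-/-;hTDP1 DT40 cells (400/well) plus compounds, incubated ≥48 hr at 37 °C. Readout CellTiter-Glo luminescence.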
* hit, by the source's call; ? = inconclusive; · = no result shown; [ ] = another dose, or the depositor's remark. Shown are actives, neighbours in structure and some others; about 19% of the full set was active somewhere. Unless noted, calls come from the whole dose curve; as a rule, active = well fitted curve in the direction sought with a large enough effect; inconclusive = small, poorly fitted or top-dose-only effect, or another doubt; inactive = no such curve, though single readings can be large; an effect the other way counts as inactive or inconclusive. Unless noted, % is set by controls: 0 for no effect and ±100 for the full control effect.

SMILES	HT1080 IDH1KD tx	HT1080-NT tox	ELG1 DNA repair	DT40 TDP1 CPT	IL1B secr inh	DT40 TDP1 no CPT
Cc1ccc(NC(=O)Cn2c(=O)n(CCCCC(=O)NCc3ccco3)c(=O)c3ccccc32)cc1	0.6%	0.0%	?	?	-17.5	14.6µM*
CSc1ccc(NC(=O)C2(C)CCN2C(=O)c2ccccc2CCc2ccccc2)cc1 (centres undefined)	-9.3%	0.7%	·	?	-7.1	?
COc1ccc(-c2csc(NC(=O)CN3C(=O)CCC3=O)n2)cc1OC	18.4%	17.7%	2.6%	-0.3%	16.0	2.2%
O=C(Nc1ccc(-c2ccco2)cc1)C1CCCN(Cc2ccco2)C1 (centres undefined)	0.6%	-13.1%	·	?	-12.8	?
CCC(C)(C)c1ccc(OCCCC[n+]2cccc(C)c2)c(C(C)(C)CC)c1	4.11µM*	6.51µM*	7.3µM*	0.581µM*	-179.9*	0.92µM*
O=C(OCCn1c(=S)sc2ccccc21)c1ccccc1	14.4%	10.8%	·	-5.1%	1.2	-24.6%
CCOC(=O)c1sc2nccc(N(C)C)c2c1N=CNOCc1ccccc1	-23.9%	-28.5%	?	?	-7.5	?
CC(Sc1ccccc1)C(=O)N1CCN(S(=O)(=O)c2ccc(Cl)cc2)CC1 (centres undefined)	-8.5%	-17.6%	9.0%	-10.4%	-18.1	?
FC(F)(F)c1cccc(N2CCN(c3ccc4nnc(-c5ccccc5)n4n3)CC2)c1	-12.3%	-1.7%	?	16.4µM*	?	?
CNCC(C)COc1ccccc1OCc1ccccc1 (centres undefined)	-19.6%	-11.6%	-18.3%	?	-6.9	?
COc1ccccc1-c1nc2ccc(Cl)cc2c(=O)n1O	-11.3%	-7.3%	12.3%	7.3%	37.0	6.4%
Cc1ccc(-n2c(-c3ccccc3)c[nH]c2=S)cc1	-9.2%	-19.5%	0.0%	?	16.8	-90.4%
Cc1nc2ccccc2c2oc(C(=O)NCc3ccccn3)cc12	-17.5%	-1.3%	18.4µM*	?	1.0	?
COc1ccc(NC(=O)Cn2cc(C(=O)c3ccco3)c3ccccc32)cc1	-26.2%	-10.3%	?	?	8.2	?
Cc1ccccc1NC(=O)c1ccc(C)c(S(=O)(=O)N2CCN(C)CC2)c1	1.8%	7.1%	5.4%	-4.9%	0.0	18.8%
Cc1cc(Oc2nc3ccccn3c(=O)c2/C=C(\C#N)C(=O)NC2CCS(=O)(=O)C2)ccc1Cl (centres undefined)	?	?	-0.8%	-25.3%	-10.7	16.4µM*
COc1cc(C(=O)N2CCN(c3ccc(C)cc3C)CC2)cc(OC)c1OC	5.8µM*	4.61µM*	?	2.91µM*	95.0	3.66µM*
Brc1cc2c(cc1CSc1ncccn1)OCO2	-1.9%	-3.5%	?	14.4%	-3.4	?
COc1ccc(C(=O)Nc2ccc3ncccc3c2)cc1	-11.1%	-14.5%	?	5.8µM*	-23.7	?
CC(=O)c1sc(NC(=O)c2c(F)cccc2F)nc1C	12.9%	3.0%	6.8%	-7.8%	-6.7	-5.0%
CN(C1=C(N2CCOCC2)C(=O)c2ccccc2C1=O)c1ccccc1	-28.3%	-17.4%	-13.6%	13µM*	-85.9*	16.4µM*
Cc1cc(Cl)ccc1OCC(=O)NCCC(=O)O	-0.9%[9.24 µM]	-18.5%	3.4%	-19.5%	10.1	?
C=C(C)CSc1nc2sc3c(c2c(=O)n1C1CCCCC1)CCN(C)C3	?	-20.8%	?	5.8µM*	·	6.51µM*
C/C(=N\NC(=O)c1nn(C)c(C)c1Br)c1cccc(NC(=O)c2ccc(F)cc2)c1	8.6%	0.8%	?	?	0.0	16.4µM*
COc1cccc(C(=O)Cn2c(NCCO)nc3ccccc32)c1	3.8%	-1.3%	14.1%	4.7%	-9.2	-4.6%
SMILES	HT1080 IDH1KD tx	HT1080-NT tox	ELG1 DNA repair	DT40 TDP1 CPT	IL1B secr inh	DT40 TDP1 no CPT
COc1ccccc1C(=O)COC(=O)CNS(=O)(=O)c1ccc(C)c(C)c1	0.1%	5.0%	1.6%	8.0%	4.6	-5.4%
COc1cc(/C=N\NC(=O)C2CC3C=CC2C3)ccc1O (centres undefined)	6.2%	-1.0%	20.4%	-11.8%	0.0	-25.9%
O=C1CC(c2ccccc2C(F)(F)F)c2c(c3ccccc3[nH]c2=O)O1 (centres undefined)	·	·	·	5.0%	·	-11.8%
CC(c1ccccc1)N1CCC(CNC(=S)Nc2cccc(Cl)c2)C1 (centres undefined)	18.4µM*	18.4µM*	2.1%	?	-80.3*	?
Cc1ccccc1Nc1nc(-c2cccnc2)nc2ccccc12	4.0%	6.5%	?	?	-13.6	20.6µM*
N#CCCn1c(=O)c(-c2ccccc2)nc2cnc(Oc3ccccc3)nc21	·	·	·	10.2%	·	?
COc1ccc(N2CCN(C(=O)C3COc4ccccc4O3)CC2)cc1 (centres undefined)	4.9%	7.2%	0.0%	-5.3%	-13.7	-13.9%
CC(C)n1c(SCC(=O)NC2CCCCC2)nnc1-c1ccco1	19.3%	16.6%	1.6%	-15.8%	11.4	-4.4%
CC(=O)c1c(C)[nH]c(C(=O)Nc2cccnc2)c1C	15.5%	0.7%	?	-2.0%	27.6	-0.9%
COc1ccc(CC(=O)Nc2nc(C(C)(C)C)cs2)cc1	-16.8%	-9.9%	-6.2%	-18.6%	-108.0*	-29.4%
CC(C)CN1C=C2C(=O)C(C)(OC(=O)CCc3ccccc3)C(=O)C=C2C=C1c1ccc(C#N)cc1 (centres undefined)	2.6%	-1.3%	-7.0%	20.6µM*	-1.7	18.4µM*
CCOC(=O)c1c(C)[nH]c(C)c1S(=O)(=O)N1CCC(C(=O)NCc2ccc(F)cc2)CC1	·	·	·	-11.0%	·	-6.9%
O=C(/C=C/[C@H]1O[C@@H](n2cnc3c(NC(=O)c4ccccc4)ncnc32)[C@H](O)[C@@H]1O)NCc1ccco1	20.8%	12.9%	·	-2.5%	-20.7	-6.2%
Cc1ccc(N(CC(=O)NCCSc2ccccc2)S(=O)(=O)c2ccc(F)cc2)cc1	·	·	·	?	·	9.2µM*
O=S1(=O)CCN(Cc2ccncc2)CC1	19.6%	8.8%	·	-4.8%	8.0	2.3%
COc1ccc(Cc2c(-c3ccco3)nc3ccc(Cl)cn23)c(C)c1	?	-24.4%	·	?	-4.2	?
Cc1cccn2c(=O)c(/C=C3\SC(=S)NC3=O)c(NCCCN3CCOCC3)nc12	5.4%	0.0%	1.2%	?	-83.1*	23.1µM*
CCCCCC(=O)Nc1nc(C)c(-c2csc(Nc3ccccc3OC)n2)s1	-11.5%	-7.3%	?	23.1µM*	-8.1	18.4µM*
CC(=O)c1ccc(OCc2cc(C(=O)N3CCCCC3c3cccnc3)no2)cc1 (centres undefined)	?	-10.4%	?	20.6µM*	?	18.4µM*
COC(=O)c1ccc(/C=N/Nc2nc(C)c(C)s2)cc1	0.7%	0.1%	?	-25.9%	·	?
